Reference: the supplement of paper PMC6992640
± gives the standard deviation of the averaged measurements.

What was measured:
Test in all cases: cell viability (% of vehicle); higher = less cytotoxic
HCI01 [1] = cells of a triple-negative basal-like breast cancer xenograft; details: 1 µM; 72 h
UCD52 [2] = cells of a triple-negative basal-like breast cancer xenograft; details: 1 µM; 72 h
WHIM2 [3] = cells of a triple-negative basal-like breast cancer xenograft; details: 1 µM; 72 h
WHIM30 [4] = cells of a triple-negative basal-like breast cancer xenograft; details: 1 µM; 72 h
HCI01 [5] = details: 10 µM; 72 h
HCI03 = cells of an ER-positive luminal breast cancer xenograft; details: 10 µM; 72 h
HCI09 = cells of a triple-negative luminal androgen receptor type breast cancer xenograft; details: 10 µM; 72 h
HCI11 = cells of an ER-positive luminal breast cancer xenograft; details: 10 µM; 72 h
HCI13 = cells of an ER-positive luminal breast cancer xenograft; details: 10 µM; 72 h
HCI16 = cells of a triple-negative basal-like breast cancer xenograft; details: 10 µM; 72 h
UCD52 [6] = details: 10 µM; 72 h
WHIM2 [7] = details: 10 µM; 72 h
WHIM30 [8] = details: 10 µM; 72 h

| SMILES | cell viability (HCI01 [1]) | cell viability (UCD52 [2]) | cell viability (WHIM2 [3]) | cell viability (WHIM30 [4]) | cell viability (HCI01 [5]) | cell viability (HCI03) | cell viability (HCI09) | cell viability (HCI11) | cell viability (HCI13) | cell viability (HCI16) | cell viability (UCD52 [6]) | cell viability (WHIM2 [7]) | cell viability (WHIM30 [8]) |
| --- | --- | --- | --- | --- | --- | --- | --- | --- | --- | --- | --- | --- | --- |
| CCOc1nc2cccc(C(=O)OC(C)OC(=O)OC3CCCCC3)c2n1Cc1ccc(-c2ccccc2-c2nn[nH]n2)cc1 (configuration not stated) [Candesartan Cilexetil] | 88.5 | 97.3 | 106 | 99.7 | 18.1 ± 12 | 94.5 | 18.3 ± 4.6 | 72.3 | 47.71 ± 0.052 | 75.3 | 74.3 ± 16 | 37.6 ± 6.6 | 128 ± 5.3 |
| [O-]n1ccccc1=S.[O-]n1ccccc1=S.[Zn+2] [Zinc Pyrithione] | 52 | 67.2 | 70.2 | 65.3 | 16 ± 11 | 45.1 | 29.6 ± 26 | 24.8 | 144 ± 130 | 43.1 | 25.6 ± 1.7 | 33 ± 8.9 | 45.5 ± 4.8 |
| Clc1ccc(C(Cn2ccnc2)OCc2ccsc2Cl)c(Cl)c1 (configuration not stated) [Tioconazole] | 98.7 | 104 | 111 | 90.1 | 115 ± 63 | 110 | 40.7 ± 32 | 92.1 | 50.1 ± 3.6 | 119 | 60.2 ± 8.4 | 35.8 ± 5.1 | 100 ± 2.3 |
| Cc1cccc(CN2CCN(C(c3ccccc3)c3ccc(Cl)cc3)CC2)c1.Cl.Cl (configuration not stated) [Meclizine 2HCl] | 136 | 93.4 | 98 | 99.5 | 85.9 ± 7.1 | 57.9 | 74 ± 12 | 67.4 | 52.7 ± 10 | 91.8 | 44 ± 6.2 | 71.6 ± 13 | 45.4 ± 6.8 |
| CCOc1cc2ncc(C#N)c(Nc3ccc(OCc4ccccn4)c(Cl)c3)c2cc1NC(=O)C=CCN(C)C [Neratinib (HKI-272)] | 78.4 | 43.9 | 36.4 | 68.9 | 30.1 ± 7.1 | 38.1 | 27.8 ± 11 | 21.3 | 37.6 ± 1.3 | 38.7 | 23.2 ± 2.3 | 49.8 ± 12 | 96.1 ± 1.7 |
| Cl.OC(c1cc(C(F)(F)F)nc2c(C(F)(F)F)cccc12)C1CCCCN1 (configuration not stated) [Mefloquine hydrochloride] | 97.5 | 66 | 103 | 74 | 31.9 ± 1.3 | 40.5 | 23.9 ± 5.5 | 51.4 | 44.6 ± 6.4 | 30 | 30.3 ± 5.2 | 37.7 ± 2 | 49 ± 2.9 |
| Cc1nc(NC(=O)N2CCCC2C(N)=O)sc1-c1ccnc(C(C)(C)C(F)(F)F)c1 (configuration not stated) | 74 | 64.7 | 54.9 | 83.3 | 85.7 ± 9.2 | 45.8 | 28.8 ± 5.1 | 75.9 | 44.2 ± 6.9 | 93.6 | 38.5 ± 2.5 | 65.6 ± 19 | 65.9 ± 2 |
| CCCCCCCCCCCC1=C(O)C(=O)C=C(O)C1=O [Embelin] | 92.8 | 86.8 | 93.5 | 85.6 | 75.6 ± 18 | 97.1 | 22.8 ± 1.3 | 54.1 | 86.3 ± 2.1 | 92.7 | 72.3 ± 5.4 | 77.1 ± 2.9 | 70.1 ± 13 |
| CC[C@@]1(O)C(=O)OCc2c1cc1n(c2=O)Cc2cc3c(CN(C)C)c(O)ccc3nc2-1 [Topotecan] | 65.9 | 101 | 56.5 | 37.4 | 42.8 ± 6.2 | 128 | 28.1 ± 0.98 | 44.4 | 49.1 ± 5.8 | 73 | 42.4 ± 0.96 | 44.5 ± 3.2 | 83.2 ± 6.8 |
